PubChem BioAssay AID1030 (National Center for Advancing Translational Sciences (NCATS), 2008)
Among all 220,000 compounds or so, about 16,000 (7.3%) were called active. Inconclusive results (about 25%) are left out. Calls come from the whole dose curve; as a rule, active = well fitted inhibition curve with a large enough effect (not every such curve was filed as active); inconclusive = small, poorly fitted or top-dose-only effect, or another doubt; inactive = no such curve, though single readings can be large or run the other way. What follows is part of a selection rich in actives, with near analogues and random picks from the rest. A call without a number means that no potency is given here.

Biological target: Aldehyde dehydrogenase 1A1 (Homo sapiens) (UniProt P00352)
Assay: qHTS Assay for Inhibitors of Aldehyde Dehydrogenase 1 (ALDH1A1)
Details: Purified ALDH1A1, NADH fluorescence, propionaldehyde substrate; series mostly up to 75.3 µM
Potency is the fitted concentration of half-maximal effect.

Sequence of Aldehyde dehydrogenase 1A1 (Homo sapiens) (P00352 whole entry, looked up): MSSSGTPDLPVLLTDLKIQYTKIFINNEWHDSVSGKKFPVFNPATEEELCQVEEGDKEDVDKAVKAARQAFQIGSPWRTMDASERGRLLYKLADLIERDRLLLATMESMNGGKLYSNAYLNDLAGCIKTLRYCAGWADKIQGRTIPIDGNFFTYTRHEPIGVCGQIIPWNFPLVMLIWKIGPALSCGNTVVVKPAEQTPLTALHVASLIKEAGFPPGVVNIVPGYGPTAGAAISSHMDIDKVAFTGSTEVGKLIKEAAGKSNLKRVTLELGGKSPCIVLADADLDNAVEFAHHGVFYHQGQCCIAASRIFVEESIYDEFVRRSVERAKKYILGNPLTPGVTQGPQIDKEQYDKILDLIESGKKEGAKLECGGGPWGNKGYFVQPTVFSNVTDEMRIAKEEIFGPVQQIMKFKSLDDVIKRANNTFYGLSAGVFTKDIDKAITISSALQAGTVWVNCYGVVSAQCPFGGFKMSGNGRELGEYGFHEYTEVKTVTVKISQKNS

Compound | Potency | activity, negative = inhibition
CCCOc1ccc(NC(=O)CC2C(=O)N(C)C(=S)N2Cc2ccc3c(c2)OCO3)cc1 (centres undefined) | inactive | 
COc1cccc(CC2(CO)CCCN(CC3=Cc4cc(OC)ccc4OC3)C2)c1 (centres undefined) | inactive | 
CCc1nnc(NC(=O)CSc2nnnn2-c2cccc(C(C)=O)c2)s1 | inactive | 
O=[N+]([O-])c1ccccc1/C=N/n1c(COc2ccccc2)n[nH]c1=S | 15.8 µM (active) | 
COc1ccccc1-c1noc(CSc2nc(C)cc(=O)[nH]2)n1 | inactive | 
O=C(CCC(=O)NNc1nc2ccccc2c2nc(-c3ccccc3)nn12)NCCCN1CCCC1=O | inactive | 
CCN(CC)S(=O)(=O)c1ccc(Cl)c(NC(=O)c2ccncc2)c1 | 12.6 µM (active) | 
COc1ccc(S(=O)(=O)Nc2ccc(O)c(Sc3nc4ccccc4s3)c2)cc1 | 17.8 µM (active) | 
O=C(OCc1ccc([N+](=O)[O-])cc1)c1ccccn1 | inactive | 
O=C(Nc1ccc2c(c1)CCC2)c1ccc(Br)s1 | inactive | 
Fc1ccc(Nc2nnns2)cc1 | 2 µM (active) | 
O=C(COC(=O)CNC(=O)c1ccccc1F)NCC(F)(F)F | inactive | 
COc1cc(CN2CCNC(=O)C2CC(=O)NCCc2ncccc2C)cc(OC)c1 (centres undefined) | 23.8 µM (active) | 
CCCn1c(SCC(=O)Nc2c(C)cccc2C)nnc1C(C)C | inactive | 
FC(F)Oc1ccc(NC(=S)NCc2ccco2)cc1Cl | 14.1 µM (active) | 
CCCN(C(=O)CSc1nnnn1C)c1c(N)n(Cc2ccccc2)c(=O)[nH]c1=O | inactive | 
CC(C)NC(=S)NN=C1CCCCCCCCCCC1 | inactive | 
C=CC1=C2C=C(C3CC3)N(CC(C)C)C=C2C(=O)C(C)(OC(=O)c2ccco2)C1=O (centres undefined) |  | -1.97% [at 13.5 µM] (inactive)
CCCn1c(SCC(N)=O)nnc1C(C)C | inactive | 
Cc1[nH]c2ccccc2c1SCC(=O)Nc1nccs1 | inactive | 
CC(=O)C1C(c2ccc(Cl)cc2)c2c(n[nH]c2C)CC1(C)O (centres undefined) | inactive | 
S=c1[nH]nc(-c2ccc(Cl)cc2)n1CC1CCCO1 (centres undefined) | inactive | 
CC(C)NC(=O)NCCCCCCS(C)=O (centres undefined) | inactive | 

Compound | Potency | activity, negative = inhibition
O=[N+]([O-])c1ccc2oc(-c3cccc(O)c3)nc2c1 | inactive | 
COC(=O)c1ccc(N(CC(=O)NC2CCCC2)C(=O)CNC(=O)c2ccco2)cc1 | inactive | 
CN(CC(=O)NC1CCCC1)S(=O)(=O)c1cnc[nH]1 | inactive | 
CC(C)(C)n1cnnc1Sc1ccc([N+](=O)[O-])cn1 | inactive | 
CCC(C(=O)OCC(=O)Nc1ccc(C(=O)Nc2ccc(OC)cc2)cc1)c1ccccc1 (centres undefined) | inactive | 
C/C(=N/NC(=O)c1ccc(Br)o1)c1ccc(C)o1 | inactive | 
CCOc1ccc2c(c1)cc(CN(C(=O)CC)C1CCCCC1)c1nnnn12 | 31.6 µM (active) | 
COc1cc(NC(=O)c2cccnc2SC)cc(OC)c1 | inactive | 
CCOC(=O)c1cnc2c(c(C)nn2CC)c1Cl | inactive | 
O=C(CSc1nnc2ccccn12)c1ccccc1 | 10 µM (active) | 
Cc1ccccc1NC(=O)Nc1ccccc1N1CCCCC1 | inactive | 
CC(=O)c1cccc(CN2CCC(CO)(Cc3ccccc3)CC2)c1 | inactive | 
CSC1=N/C(=C\c2ccc3c(c2)OCO3)C(=O)S1 | inactive | 
COc1ccc(C=Nc2cccc3ncccc23)cc1 | 17.8 µM (active) | 
COc1ccc(OCc2ccc(-c3nc4ccccc4c(=O)n3N)o2)cc1 | inactive | 
COCOc1cc(OC)ccc1C(=O)/C=C/c1ccc([N+](=O)[O-])cc1 | inactive | 
COc1ccc(CCNC(=O)CSc2nnc3ccc(-c4ccncc4)nn23)cc1 | inactive | 
O=C(COC(=O)c1ccccc1)Nc1cccc(S(=O)(=O)N2CCOCC2)c1 | inactive | 
CC1CCN(CCC(=O)Nc2ccccc2)CC1 | inactive | 
CCOC(=O)c1c(C)oc2cc(Br)c(OCC(N)=O)cc12 | inactive | 
O=C(CSc1n[nH]c(-c2cccnc2)n1)Nc1ccnc2ccccc12 | inactive | 
CSc1cc(C)[nH]c(=O)n1 | inactive | 
CCOc1ccc(Br)cc1S(=O)(=O)N1CCC(C(=O)O)CC1 | inactive | 

Compound | Potency | activity, negative = inhibition
CCOC(=O)C1=C(C)NC(=S)NC1c1cccs1 (centres undefined) | 3.16 µM (active) | 
COC(=O)/C(NC(C)=O)=C(\C)c1ccc(Cl)cc1 | inactive | 
O=C(N/N=C/c1ccc2c(c1)OCO2)c1ccc(Cn2cc([N+](=O)[O-])cn2)o1 | inactive | 
Clc1cccc(-c2nc(NCC3CCCO3)c3ccccc3n2)c1 (centres undefined) | inactive | 
COc1cc(C(=O)N2C(=O)c3cccc(N)c3C2=O)cc(OC)c1OC | inactive | 
Fc1ccc(-c2csc(-c3ccc(C4SCCS4)cc3)n2)cc1F | inactive | 
Cc1ccc(CC2CC(=O)N(c3nc(C)cc(C)n3)C2=O)cc1 (centres undefined) | inactive | 
COc1ccc(C(c2nnnn2C2CCCCC2)N2CCN(c3ccccc3F)CC2)cc1 (centres undefined) | inactive | 
Cc1cc(C)cc(NC(=O)COC(=O)c2cc(C)oc2C)c1 | inactive | 
COc1ccc(-c2nc(SCC(=O)N3CCOCC3)n[nH]2)cc1 | inactive | 
COc1cc(OC)c(C(=O)OCC(=O)N2CC(=O)Nc3ccccc32)cc1OC | inactive | 
CC(CO)NCC12CC3CC(CC(C3)C1)C2 (centres undefined) | inactive | 
O=C(CN1C(=O)CC(c2ccccc2)S(=O)(=O)c2ccccc21)NC1CCCC1 (centres undefined) | inactive | 
Cc1cccc(CN2CCN(Cc3cnn(-c4ccccc4F)c3)CC2CCO)n1 (centres undefined) | inactive | 
CC1CCCN(CC(O)COCc2ccccc2)C1 (centres undefined) | inactive | 
Cc1ccc2nc(CC(=O)c3ccc4ccccc4c3)c(=O)[nH]c2c1 |  | 12.1% [at 13.5 µM] (inactive)
Fc1ccccc1N=C1Nc2cccc3cccc1c23 | inactive | 
CCC(C)NC(=O)C1c2ccccc2Oc2ccccc21 (centres undefined) | inactive | 
CC(O)C(NS(=O)(=O)c1ccc(Cl)cc1)C(=O)OCc1cc([N+](=O)[O-])cc2c1OCOC2 (centres undefined) | inactive | 
CC(C)CNC(=O)C(=O)Nc1ccc(N(C)C)cc1 | inactive | 
Cc1ccc(C(=O)c2c(NC(=O)c3ccccc3)sc(C)c2C)cc1 | 25.1 µM (active) | 
N#C/C=C(/c1ccc(F)cc1)N1CCOCC1 | inactive | 
CC(C)(C)OC(=O)NCCCCC1=CC2=CC(=O)C(C)(OC(=O)c3cccs3)C(=O)C2=CO1 (centres undefined) | inactive | 

Compound | Potency | activity, negative = inhibition
O=C(Nc1ccccc1N1CCCCC1)c1cccc(F)c1 | inactive | 
O=S(=O)(Nc1ncccn1)c1ccc(NS(=O)(=O)c2cccc(Cl)c2Cl)cc1 | inactive | 
COc1ccc(NS(=O)(=O)c2cc(NC(=O)C3CCCCC3)ccc2N2CCOCC2)cc1 | 2.51 µM (active) | 
Cc1ccc(CCCOC(=O)C[N+]2(C)CCCCC2)cc1 | inactive | 
CCCOC(=O)c1[nH]c2c(c1C)C(=O)CC(c1cc(OC)c(OC)c(OC)c1)C2 (centres undefined) | 0.355 µM (active) | 
CC1=NN(C(=O)CCCc2ccccc2)C(O)(C(F)(F)F)C1 (centres undefined) | inactive | 
CCc1nc2ccccc2c(C(=O)OC2CCCCC2=O)c1C (centres undefined) | inactive | 
CCOC(=O)c1sc(NC(=O)CCN2CCOCC2)c(C(=O)OCC)c1C | 17.8 µM (active) | 
CCc1nnc(NC(=O)c2sc3nc(C)cc(COC)c3c2N)s1 | inactive | 
COC(=O)c1c(C)[nH]c(C)c1-c1ccc([N+](=O)[O-])cc1 | inactive | 
CCn1cc(C(=O)N2CCN(C3CCCCC3)CC2)c2cc(OC)c(OC)cc2c1=O | inactive | 
CCOc1ccc(S(=O)(=O)NCCSc2ccccc2)cc1 | 6.31 µM (active) | 
c1ccc2c(CSCc3nc4ccccc4[nH]3)cccc2c1 | inactive | 
Cn1c2ccccc2c(=O)c2c(O)cccc21 | inactive | 
CC1CN(Cc2nc3c(c(=O)n(C)c(=O)n3C)n2Cc2cccc(Cl)c2)CC(C)O1 (centres undefined) | inactive | 
CCC1(CC)NC(=O)N(CC(=O)OCC(=O)NC(=O)c2ccccc2)C1=O | inactive | 
COCCNc1cc(NCCOC)c([N+](=O)[O-])cc1[N+](=O)[O-] | inactive | 
O=C(c1ccc2ccccc2n1)N1CCN(c2ccccc2Cl)CC1 | inactive | 
CCCCCCCC1=Cc2ccc(F)cc2C(C(C(=O)OC)C(=O)OC)N1C(=O)OC (centres undefined) | inactive | 
CC(C)(C)[C@H]1C=C(C(=O)NCc2ccccc2)O[C@@H](OCc2ccc(CO)cc2)C1 | inactive | 
COc1cccc(NC(=O)NCc2ccc(F)cc2)c1 | inactive | 
O=C(N/N=C/c1ccc([N+](=O)[O-])cc1)c1c[nH]c2ccccc12 | inactive | 
COc1cccc(-n2c(SCC(=O)NC3CCCCC3)nc3n[nH]c(C)c3c2=N)c1 | 20 µM (active) | 

Compound | Potency | activity, negative = inhibition
CCOC(=O)N1CCN(C(=O)c2ccccc2N(Cc2ccccc2)S(=O)(=O)c2ccc(OC)cc2)CC1 | inactive | 
Cc1cccc2c1N(CCOc1ccccc1)C(=O)C2=O | 0.224 µM (active) | 
Cc1ccc(NC(=O)OCc2cncs2)cc1 | inactive | 
CCC(c1nnnn1Cc1ccco1)N(CCc1ccccc1)Cc1cc2cccc(C)c2[nH]c1=O (centres undefined) | 7.94 µM (active) | 
COc1ccccc1C1CCN(C(=S)Nc2ccc(Br)cc2)CC1 | inactive | 
CC(=O)c1cc(C#N)c(N2CC(C)OC(C)C2)nc1C (centres undefined) | inactive | 
CCOC(=O)c1c(CN(C)C)n(-c2ccccc2)c2cc(Br)c(O)cc12 | inactive | 
CCc1nnc(NC(=O)CCCSc2nc3ccccc3[nH]2)s1 | inactive | 
O=c1[nH]c(N2CCN(Cc3ccc4c(c3)OCO4)CC2)nc2c1CCCC2 | inactive | 
COc1cccc(C(=O)Nc2c3c(nn2-c2cccc(C)c2C)CS(=O)(=O)C3)c1OC | inactive | 
Cc1ccc(C(=O)Cn2cccn2)cc1 | inactive | 
CN(C(=O)CSc1nnc(Nc2ccccc2)s1)C1CCS(=O)(=O)C1 (centres undefined) | inactive | 
Fc1ccccc1Cc1ccc(Cl)nn1 | inactive | 
CN(C)S(=O)(=O)c1cccc(NC(=S)N/N=C/C(=O)c2ccccc2)c1 | 8.91 µM (active) | 
Cc1c(NS(=O)(=O)c2ccc(NC3CCCC3)c([N+](=O)[O-])c2)c(=O)n(-c2ccccc2)n1C | inactive | 
C=CCN1C(=O)C(O)(CC(=O)c2ccc(Cl)cc2)c2ccccc21 (centres undefined) | 0.447 µM (active) | 
O=S(=O)(Nc1ccccn1)c1cccc(S(=O)(=O)c2ccc(Cl)cc2)c1 | inactive | 
O=C(NC(=O)N1CCOCC1)c1ccccc1 | inactive | 
CCCCC(CC)CNC(=O)C(=O)C1C(=O)Nc2ccccc21 (centres undefined) | 2 µM (active) | 
CCn1c(C(C)C)n[nH]c1=S | inactive | 
CCN(CC)CCNC(=O)c1ccc(NC(=O)c2c(F)cccc2Cl)cc1 | inactive | 
OC(CNCc1ccc(Cl)c(Cl)c1)c1ccccc1 (centres undefined) | inactive | 
